# Source: PubChem BioAssay
# Compounds with a hit are over-represented: about 3.4% of the library has one in this group of screens.
# MEKK2mut PB1 HTS: signal of MEK5 binding to mutant human MEKK2 PB1 domain. bead flow cytometry, Alexa488-MEK5 binding to MEKK2 mutant. percent response, % at 10 µM. 290,000 compounds, 0.35% hits; in the data active means percent response above about 24%, passing the limit was not always enough
# ANO1 activ: mouse TMEM16A channel activation, primary screen; Q8BHY3; HEK293 TMEM16A/YFP-H148Q/I152L, iodide quench fluorescence; stronger effect = lower value; B-score at 10 µM; 340,000 compounds, 0.3% hits;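 active means fluorescence-ratio B-score plate-corrected deviation score at least 3 library SD below zero, with starting fluorescence score within 5 deviations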;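 further: channel opened by trigger with iodide after compound preincubation; score built on the fluorescence ratio of max minus min over baseline; more negative score means more quench and so TMEM16A activation or potentiation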
# MEKK2 WT-MEK5: raises or lowers MEK5 binding to wildtype human MEKK2 PB1 domain. bead flow cytometry, Alexa488-MEK5 binding to MEKK2 WT; actives lie on both sides. binding response (% of control), % at 10 µM. 290,000 compounds, 1.1% hits. AID 1531; in the data active means binding response below about 67% or above about 130%
# NTR1 ag: activates human neurotensin receptor 1. NTR1-U2OS beta-arrestin-GFP spot imaging, agonist mode. 330,000 compounds, 0.17% hits. P30989. activation, % at 20 µM;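 active means activation at or above 40% of the spot to cytoplasm intensity ratio, with at least 20 cells analyzed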
# ANO1 block: blocks the mouse calcium-activated chloride channel TMEM16A. Q8BHY3. HEK293 TMEM16A/YFP iodide influx fluorescence, ionomycin. normalized B-score (activity score, 25-100; higher = stronger inhibition) at 10 µM. 310,000 compounds, 1.2% hits. AID 588511;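 active means ratio plate-corrected score three or more library SD toward inhibition, starting fluorescence score within five deviations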;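 further: score derived from kinetic fluorescence span divided by baseline fluorescence per well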
# MEKK3 PB1 HTS: raises or lowers MEK5 binding to the human MEKK3 PB1 domain; Q99759; bead-based flow cytometry, Alexa488-MEK5 binding to MEKK3; actives lie on both sides; 0 = blocked by unlabeled MEK5, 100 = vehicle; binding response (% of control), % at 10 µM; 290,000 compounds, 1.4% hits;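 active means binding response more than 3 SD above or below the average of its plate-row segment, actives on both sides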;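 further: Alexa488 bead fluorescence after subtracting the streptavidin-only scavenger bead signal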
# TMEM16A reconf: reconfirmed blocker of mouse TMEM16A calcium-activated chloride channel | shares compounds with ANO1 block | 2,300 compounds, 39% hits | inhibition, % at 10 µM | AID 652189 | HEK293 TMEM16A/YFP-H148Q, iodide quench fluorescence; ionomycin added to raise cell calcium;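 active means mean duplicate percent inhibition, scaled so buffer wells are 0 and the reference blocker 100, over three buffer SD above buffer mean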
# HEK293 Ca mobil: counter-screen for TMEM16A inhibitors: effect on calcium mobilization. TMEM16A/YFP HEK293, Fluo4 calcium mobilization. shares compounds with ANO1 block. 2,300 compounds, 2% hits. calcium response (% of ionomycin), % at 10 µM;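 active means duplicate-averaged calcium signal over 20% of the ionomycin maximum, relative to buffer baseline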;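 further: each well's signal is peak minus trough fluorescence divided by its pre-addition baseline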
# Parental YFP cnt: parental YFP-HEK293 iodide quench counter-screen activity; shares compounds with ANO1 block; ionomycin; 2,300 tested, under 10 active; YFP ratio F(max-min)/F0 at 10 µM;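 active means yellow fluorescent protein signal ratio exceeding the buffer control mean by over 5 SD of those controls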;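 further: ratio is mean of duplicate wells from kinetic YFP trace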
# ClC-1 inh: blocks the rat ClC-1 voltage-dependent chloride channel; shares compounds with ANO1 block; CHO ClC-1-YFP, iodide influx fluorescence quench; iodide control reads 0, buffer control 100; ratio percent, % at 10 µM; 2,300 tested, under 10 active; AID 652236;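 active means duplicate-mean ratio percent above the mean of iodide-only control wells, which defines zero, plus 5 of their SD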;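 further: higher percent means stronger block of ClC-1 iodide influx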
# Target sequence (P35524 whole entry, looked up): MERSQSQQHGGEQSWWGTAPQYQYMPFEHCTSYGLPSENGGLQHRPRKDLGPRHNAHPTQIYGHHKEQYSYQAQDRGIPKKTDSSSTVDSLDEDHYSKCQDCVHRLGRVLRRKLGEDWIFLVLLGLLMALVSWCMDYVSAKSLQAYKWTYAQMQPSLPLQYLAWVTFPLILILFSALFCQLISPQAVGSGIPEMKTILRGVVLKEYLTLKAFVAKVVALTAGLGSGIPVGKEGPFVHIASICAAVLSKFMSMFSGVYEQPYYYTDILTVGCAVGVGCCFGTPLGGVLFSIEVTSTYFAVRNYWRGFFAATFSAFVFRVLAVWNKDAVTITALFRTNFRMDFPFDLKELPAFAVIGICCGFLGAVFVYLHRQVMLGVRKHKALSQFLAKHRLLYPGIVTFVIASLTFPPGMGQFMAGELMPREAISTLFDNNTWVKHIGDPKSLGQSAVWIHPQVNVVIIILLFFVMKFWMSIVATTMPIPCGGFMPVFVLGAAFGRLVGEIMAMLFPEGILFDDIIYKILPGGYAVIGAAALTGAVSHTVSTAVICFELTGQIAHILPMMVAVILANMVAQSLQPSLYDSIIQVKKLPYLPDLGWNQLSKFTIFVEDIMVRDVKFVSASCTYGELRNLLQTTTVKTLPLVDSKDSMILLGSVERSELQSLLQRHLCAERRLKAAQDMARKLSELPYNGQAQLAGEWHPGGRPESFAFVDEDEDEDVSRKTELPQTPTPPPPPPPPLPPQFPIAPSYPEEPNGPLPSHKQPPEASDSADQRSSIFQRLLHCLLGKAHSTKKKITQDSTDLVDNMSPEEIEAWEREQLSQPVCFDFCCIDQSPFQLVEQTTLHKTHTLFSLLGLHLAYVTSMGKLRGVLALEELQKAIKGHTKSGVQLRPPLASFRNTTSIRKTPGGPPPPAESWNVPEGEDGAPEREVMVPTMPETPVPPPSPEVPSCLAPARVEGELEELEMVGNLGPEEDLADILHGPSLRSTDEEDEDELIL
# Numbers stand for hits; . = inactive; ? = inconclusive; / = no result shown.
SMILES,MEKK2mut PB1 HTS,ANO1 activ,MEKK2 WT-MEK5,NTR1 ag,ANO1 block,MEKK3 PB1 HTS,TMEM16A reconf,HEK293 Ca mobil,Parental YFP cnt,ClC-1 inh
N#CCc1ccc(NS(=O)(=O)c2ccc(C3CCCCC3)cc2)cc1,.,.,.,/,25,.,34.5%,.,.,.
COC(=O)CCN(c1ccccc1)S(=O)(=O)c1cc(-c2cc(C)no2)ccc1C,.,.,.,.,.,.,/,/,/,/
Cc1ccc(-c2cnn(-c3ccccc3)c2N)cc1,.,.,.,.,.,.,/,/,/,/
COc1cccc(CC2(CO)CCCN(Cc3ccc(CO)o3)C2)c1 (stereo unspecified),.,.,.,.,.,.,/,/,/,/
COc1cccc(Oc2cn[nH]c2-c2ccc(OC)cc2O)c1,.,.,.,.,25,.,20.5%,.,.,.
CC(O)(CS(=O)(=O)Cc1ccc(Cl)cc1)C(=O)Nc1cccc(C(F)(F)F)c1 (stereo unspecified),.,.,.,.,.,.,/,/,/,/
C/C=C(/C)C(=O)O[C@@H]1c2c(ccc3ccc(=O)oc23)OC(C)(C)[C@@H]1OC(=O)/C(C)=C\C,.,.,.,.,100,.,23%,.,.,.
Cc1cc(CN(C)C(=O)C2CCC(=O)N(CCc3cccc(F)c3)C2)on1 (stereo unspecified),.,.,.,.,.,.,/,/,/,/
COc1ccc(-c2csc(=Nc3ccccc3)n2CCO)cc1,.,.,.,.,100,.,44%,.,.,.
Cc1cc2n(n1)C(c1cn(-c3ccccc3)nc1C)Nc1c(C)cccc1-2 (stereo unspecified),.,.,.,.,.,.,.,.,.,.
CSCCC(NC(=O)COc1ccccc1)C(=O)N1CCCC(C(F)(F)F)C1 (stereo unspecified),/,.,/,.,.,/,/,/,/,/
CC(Sc1nc2ccccc2s1)C(=O)c1c(N)n(C)c(=O)n(C)c1=O (stereo unspecified),.,.,.,.,100,.,.,.,.,.
COc1ccc(C2CC(=O)C=C(NNS(=O)(=O)c3ccc(C)cc3)C2)cc1 (stereo unspecified),.,.,.,.,.,.,/,/,/,/
COC(=O)c1ccccc1NC1=C/C(=N\S(=O)(=O)c2ccc(C(=O)O)cc2)c2ccccc2C1=O,.,.,.,.,.,.,/,/,/,/
COc1cccc(CNC(=O)[C@H](C)NC(=O)C2CCN(S(=O)(=O)c3ccccc3)CC2)c1,.,.,.,.,.,.,/,/,/,/
N#CC1=C(N)OC2=C(CCc3ccccc32)C1c1ccccc1 (stereo unspecified),.,.,.,.,100,.,52%,.,.,.
N#CC1(Nc2cccc(Br)c2)C(=O)Nc2ccccc21 (stereo unspecified),.,.,.,.,100,.,64%,.,.,.
O=C(O)c1ccc2c(=O)n(Cc3ccccc3)c(SCc3ccc([N+](=O)[O-])cc3)nc2c1,.,.,.,.,25,.,19%,.,.,.
Cc1cc(C)n2nc(CC(=O)NNC(=O)COc3ccccc3)nc2n1,.,.,.,.,.,.,/,/,/,/
O=C1COc2ccc(C(=O)CSc3nnnn3-c3ccccc3)cc2N1,.,.,.,.,.,.,/,/,/,/
COc1ccc(NC(=O)CCOc2ccccc2C)cc1S(=O)(=O)N1CCCCC1,/,.,/,.,25,/,.,.,.,.
Cc1[nH]n(-c2ccccc2)c(=O)c1C(c1ccc(O)c([N+](=O)[O-])c1)c1c(C)[nH]n(-c2ccccc2)c1=O,.,.,.,.,100,.,34%,.,.,.
O=C(Nc1ccc(O)cc1)c1c(O)c2c([nH]c1=O)CCCC2,.,.,.,.,/,.,/,/,/,/
CC(=O)c1ccc(NS(=O)(=O)c2ccc(CC(C)C)cc2)cc1,.,.,.,.,100,.,54%,.,.,.
Cc1cc(C)c(S(=O)(=O)c2ccccc2C)c(SCC(C)C)n1,.,.,.,.,100,.,.,.,.,.
SMILES,MEKK2mut PB1 HTS,ANO1 activ,MEKK2 WT-MEK5,NTR1 ag,ANO1 block,MEKK3 PB1 HTS,TMEM16A reconf,HEK293 Ca mobil,Parental YFP cnt,ClC-1 inh
COc1ccc(-c2nc(C#N)c(N3CCc4ccccc4C3)o2)cc1OC,.,.,.,.,100,.,.,.,.,.
C=CCn1c(Cc2ccc(OC)cc2)nnc1SCC(=O)NCCc1ccccc1,.,.,.,.,.,.,/,/,/,/
Cc1cccc(Oc2cnn(C(C)(C)C)c(=O)c2Cl)c1,.,.,.,.,25,.,.,.,.,.
CCOC(=O)c1c(C)[nH]c(C(=O)OC/C(O)=C(\C#N)c2nc3ccccc3[nH]2)c1C,.,-7.5,.,.,100,.,.,.,.,.
CC(C)CCN(C(=S)Nc1cccc(C(F)(F)F)c1)C(C)c1ccccn1 (stereo unspecified),.,.,.,.,25,.,.,.,.,.
CC(Cc1cccs1)NC(=S)Nc1ccc(Cl)cc1 (stereo unspecified),.,.,.,.,25,.,38.0%,.,.,.
CC(C)Cn1c(Cc2ccccc2)n[nH]c1=S,.,.,.,.,100,.,.,.,.,.
CCc1ccc(C(=O)OCC(=O)c2c(N)n(CC(C)C)c(=O)n(C)c2=O)cc1,.,.,.,.,25,.,.,.,.,.
N#Cc1ccc(OCC(=O)NCC2(N3CCCCC3)CCCCC2)cc1,.,.,.,.,.,.,/,/,/,/
CC(=O)Nc1ccc2c(c1)nc(CCNC(=O)c1ccco1)n2C,.,.,.,.,.,.,/,/,/,/
Cn1cccc1C(=O)Nc1ccc(Cl)c(S(=O)(=O)N2CCCCC2)c1,/,.,/,.,/,/,/,/,/,/
CCOC(=O)C1CCCN(S(=O)(=O)c2ccc(C)cc2)C1 (stereo unspecified),.,.,?,.,.,?,/,/,/,/
Cc1ccnc(NC(=O)c2ccc([N+](=O)[O-])s2)c1,.,.,.,.,.,.,/,/,/,/
CC1=CC(C)C(C(=O)O)C(C(=O)O)C1 (stereo unspecified),.,.,.,.,100,.,.,.,.,.
O=C(NCc1ccco1)c1ccccc1NS(=O)(=O)c1ccc(Cl)s1,.,.,.,.,100,.,.,.,.,.
OCC1(Cc2ccccc2)CCN(Cc2cnc(-c3ccc(Cl)cc3)nc2)CC1,.,.,.,.,.,.,.,.,.,.
CCCc1ccc(C(=O)NC(=O)c2ccccc2O)cc1,.,.,.,.,100,.,34%,22%,.,.
CC1c2cc3c(cc2CCN1C(=O)c1ccc(Cl)cc1)OCCCO3 (stereo unspecified),.,.,.,.,25,.,.,.,.,.
COc1ccc(-c2cccc(CCC(=O)N3CCN(c4cc(C)ccc4C)CC3)c2)cc1,/,/,/,.,/,/,/,/,/,/
